Experimental data published in PubChem BioAssay (NCATS).
Records with an inconclusive call do not appear. The source made the active and inactive calls. Calls follow the shape of the dose curve; as a rule, active = well fitted curve in the direction sought with a large enough effect; inconclusive = small, poorly fitted or top-dose-only effect, or another doubt; inactive = no such curve, though single readings can be large; an effect the other way counts as inactive or inconclusive.

Legend:
[1] = qHTS for Inhibitors of Plasmodium falciparum (DD2) proliferation (AID 504314);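 also: parasite DNA measured by SYBR Green fluorescence after red cell lysis; plate controls were DMSO vehicle for no effect and artemisinin wells for full effect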
How it was run: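 SYBR Green DNA-fluorescence growth assay: infected RBCs at 0.3% parasitemia, 2.5% hematocrit, 72 h compound exposure, 37C, 5% CO2; overnight lysis with dye at RT; normalized to 0.29 uM artemisinin and vehicle.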

[2] = qHTS for Inhibitors of Plasmodium falciparum (GB4) proliferation (AID 504315);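 also: 0% = DMSO vehicle and -100% = 0.29 µM artemisinin control; nearly all actives have a fitted effect of over 50% in size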
How it was run: (§1)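 Parasite growth measured as SYBR Green DNA fluorescence (ex 485, em 535 nm) after overnight lysis following 72 h culture at 37 °C, 0.3% parasitemia, 2.5% hematocrit. Values normalized against DMSO and 0.29 uM artemisinin controls, with plate-stack correction.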

[3] = qHTS for Inhibitors of Plasmodium falciparum (7G8) proliferation (AID 504316);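 also: series mostly up to about 6.7 µM; 0% = DMSO vehicle and -100% = 0.29 µM artemisinin full kill; nearly all actives have a fitted effect of over 65% in size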
How it was run: as §1

[4] = qHTS for Inhibitors of Plasmodium falciparum (CP250) proliferation (AID 504320);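 also: plate controls were DMSO vehicle for no effect and 0.29 µM artemisinin control for full effect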
How it was run: as §1

[5] = molecular target: Cytochrome P450 2C9 (Homo sapiens) (UniProt P11712); test: qHTS Assay for Inhibitors and Substrates of Cytochrome P450 2C9 (AID 883); also: % is scaled to controls: 0 for no effect and ±100 for the full control effect; nearly all actives have a fitted effect of over 60% in size
Chain of Cytochrome P450 2C9 (Homo sapiens) (P11712 whole entry, looked up): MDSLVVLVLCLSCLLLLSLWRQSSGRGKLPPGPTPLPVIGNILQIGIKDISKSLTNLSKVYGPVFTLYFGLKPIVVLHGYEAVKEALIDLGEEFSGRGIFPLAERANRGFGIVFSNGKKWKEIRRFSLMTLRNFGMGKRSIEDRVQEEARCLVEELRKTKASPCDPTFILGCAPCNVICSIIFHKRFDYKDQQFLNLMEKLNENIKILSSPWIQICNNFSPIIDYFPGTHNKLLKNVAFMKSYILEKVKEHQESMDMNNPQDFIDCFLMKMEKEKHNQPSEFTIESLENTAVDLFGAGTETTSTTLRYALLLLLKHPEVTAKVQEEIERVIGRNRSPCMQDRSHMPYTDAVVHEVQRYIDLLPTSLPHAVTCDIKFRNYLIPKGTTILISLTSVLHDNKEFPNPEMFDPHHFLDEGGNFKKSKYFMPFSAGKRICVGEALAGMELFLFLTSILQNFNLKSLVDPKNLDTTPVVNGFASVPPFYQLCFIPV
How it was run: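 Turnover of Luciferin-H (100uM, KM) by 10nM human CYP2C9 was measured over 60 min at 37C with NADPH regeneration; inhibitors and some substrates reduce luminescence. Data normalized to sulphaphenazole 57uM.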

[6] = molecular target: Cytochrome P450 3A4 (Homo sapiens) (UniProt P08684); test: qHTS Assay for Inhibitors and Substrates of Cytochrome P450 3A4 (AID 884); also: series mostly up to about 57 µM; % is scaled to controls: 0 for no effect and ±100 for the full control effect; nearly all actives have a fitted effect of over 50% in size
Chain of Cytochrome P450 3A4 (Homo sapiens) (P08684 whole entry, looked up): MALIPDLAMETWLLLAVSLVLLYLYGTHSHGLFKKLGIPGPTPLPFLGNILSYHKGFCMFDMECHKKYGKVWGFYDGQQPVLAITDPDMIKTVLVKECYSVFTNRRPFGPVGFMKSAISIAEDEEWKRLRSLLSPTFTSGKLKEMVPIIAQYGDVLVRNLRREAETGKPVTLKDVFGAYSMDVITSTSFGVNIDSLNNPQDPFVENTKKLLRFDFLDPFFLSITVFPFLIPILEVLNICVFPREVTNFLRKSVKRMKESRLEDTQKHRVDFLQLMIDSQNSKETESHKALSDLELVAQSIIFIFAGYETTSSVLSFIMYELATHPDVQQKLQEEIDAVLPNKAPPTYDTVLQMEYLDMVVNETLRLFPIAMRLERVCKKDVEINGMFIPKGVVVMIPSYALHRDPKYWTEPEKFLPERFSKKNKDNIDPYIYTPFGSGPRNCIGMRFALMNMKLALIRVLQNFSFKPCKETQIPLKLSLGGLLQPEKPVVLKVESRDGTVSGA
How it was run: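 Luminescent readout of luciferin produced by CYP3A4 (20 nM) dealkylation of Luciferin-PPXE, 25 uM (its KM). NADPH-driven reaction ran 60 min at RT after 10 min compound preincubation; data scaled to 57 uM ketoconazole as 100% inhibition.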

[7] = molecular target: Cytochrome P450 2D6 (Homo sapiens) (UniProt P10635); test: qHTS Assay for Inhibitors and Substrates of Cytochrome P450 2D6 (AID 891); also: nearly all actives have a fitted effect of over 60% in size; also: potency is read from the fitted curve at half-maximal effect;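 as to activity change, negative = inhibition: luciferin methyl ether substrate demethylated by CYP2D6 with NADPH regeneration; % is scaled to controls: 0 for no effect and ±100 for the full control effect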
Chain of Cytochrome P450 2D6 (Homo sapiens) (P10635 whole entry, looked up): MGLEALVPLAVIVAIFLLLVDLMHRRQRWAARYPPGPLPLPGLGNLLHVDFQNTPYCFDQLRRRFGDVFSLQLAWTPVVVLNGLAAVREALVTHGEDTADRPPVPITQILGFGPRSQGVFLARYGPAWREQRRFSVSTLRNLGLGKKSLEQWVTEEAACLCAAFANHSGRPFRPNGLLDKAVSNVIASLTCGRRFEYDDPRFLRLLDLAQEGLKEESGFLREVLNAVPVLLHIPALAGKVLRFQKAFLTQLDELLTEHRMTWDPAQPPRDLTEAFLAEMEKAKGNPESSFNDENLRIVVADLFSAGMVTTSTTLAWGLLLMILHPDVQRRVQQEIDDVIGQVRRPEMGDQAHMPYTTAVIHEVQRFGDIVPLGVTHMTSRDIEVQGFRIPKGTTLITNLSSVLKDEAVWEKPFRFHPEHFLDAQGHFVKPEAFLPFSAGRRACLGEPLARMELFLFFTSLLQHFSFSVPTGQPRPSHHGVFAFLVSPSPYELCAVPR
How it was run: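 Luminescent read-out of luciferin formed by 5 nM human CYP2D6 demethylating 30 uM Luciferin-ME EGE (Km level) over 60 min at room temperature after NADPH regeneration addition. Data normalized to full inhibition by 1.43 uM quinidine.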

[8] = molecular target: Cytochrome P450 2C19 (Homo sapiens) (UniProt P33261); test: qHTS Assay for Inhibitors and Substrates of Cytochrome P450 2C19 (AID 899); also: % is scaled to controls: 0 for no effect and ±100 for the full control effect; nearly all actives have a fitted effect of over 60% in size
Chain of Cytochrome P450 2C19 (Homo sapiens) (P33261 whole entry, looked up): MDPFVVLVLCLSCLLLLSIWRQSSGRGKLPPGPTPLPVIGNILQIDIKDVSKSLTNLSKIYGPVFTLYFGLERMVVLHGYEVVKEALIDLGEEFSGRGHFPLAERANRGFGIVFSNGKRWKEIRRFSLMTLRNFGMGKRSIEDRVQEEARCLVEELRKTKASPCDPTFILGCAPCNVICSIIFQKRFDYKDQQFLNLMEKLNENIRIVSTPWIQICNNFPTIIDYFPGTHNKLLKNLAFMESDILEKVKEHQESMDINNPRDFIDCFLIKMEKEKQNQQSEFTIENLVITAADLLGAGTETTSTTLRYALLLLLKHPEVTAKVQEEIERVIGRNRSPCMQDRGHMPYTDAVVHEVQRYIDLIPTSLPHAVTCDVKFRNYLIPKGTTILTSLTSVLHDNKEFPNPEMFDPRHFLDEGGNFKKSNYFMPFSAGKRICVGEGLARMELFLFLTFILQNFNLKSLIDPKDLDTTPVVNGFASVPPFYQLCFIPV
How it was run: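 Reactions contain 5nM enzyme, 10uM Luciferin-H EGE (KM) and 50mM KPO4; compound preincubates 10 min at 37C, NADPH regeneration starts turnover for 60 min. Luminescence after detection reagent gives activity.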

[9] = qHTS for Inhibitors of Plasmodium falciparum (HB3) proliferation (AID 504318);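 also: 0% = DMSO vehicle and -100% = artemisinin control; nearly all actives have a fitted effect of over 60% in size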
How it was run: as §1

[10] = molecular target: Cytochrome P450 3A4 (Homo sapiens) (UniProt P08684); test: qHTS Assay for Activators of Cytochrome P450 3A4 (AID 885); also: nearly all actives have a fitted effect of over 65% in size
How it was run: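 Activators are scored by enhanced luminescence from CYP3A4 conversion of luciferin-PPXE (25uM, equal to KM) to luciferin, after 60 min at RT with an NADPH-regenerating system.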

COC(=O)C1=C[C@@]2(c3ccc(F)cc3[C@@H](OC)[C@@H]2C)[C@@H]2C=C[C@H]1C2
inactive: Potency [1] | Potency [2] | Potency [3] | Potency [4]

C=CCN1C=C2C(=O)C(C)(OC(=O)c3ccco3)C(=O)C(C=C)=C2C=C1C1CC1 (stereo not drawn)
inactive: activity, negative = inhibition [1] 2.08% [at 1.12 µM] | Potency [2] | Potency [3] | Potency [4]

Cc1c(O)ccc2c1OCO2
inactive: activity change, negative = inhibition [5] -0.37% [at 11.4 µM] | activity change, negative = inhibition [6] -25.6% [at 11.4 µM] | activity change, negative = inhibition [7] -1.17% [at 11.4 µM] | activity, negative = inhibition [8] 39.4% [at 11.4 µM] | Potency [1] | Potency [2] | Potency [3] | Potency [9] | Potency [4]

CC(=O)OC[C@H]1O[C@H](CC=NO[C@H](C)c2cn([C@H](CO)Cc3ccccc3)nn2)C=C[C@@H]1OC(C)=O
inactive: Potency [1] | Potency [3] | Potency [9] | Potency [4]

COC(=O)N[C@@H](c1ccco1)[C@]1(C(C)=O)CCCC1=O
inactive: Potency [1] | Potency [2] | Potency [9] | Potency [4]

C[C@H]1Cc2c(COc3ccccc3)nc3c(c2CO1)CN(C(=O)C1CCCCC1)CC3
inactive: activity, negative = inhibition [1] -0.952% [at 1.12 µM] | Potency [2] | Potency [3] | Potency [9] | Potency [4]

C[C@H]1C[C@@H](C)O[C@@]2(C1)C(=O)N(CC1CC1)c1ccccc12
inactive: Potency [1] | Potency [3] | Potency [9] | Potency [4]

COC(=O)[C@@H]1[C@@H](c2cccc(C(F)(F)F)c2)NC(=O)N(Cc2ccccc2)[C@@H]1C
inactive: Potency [1] | Potency [2] | Potency [3] | Potency [4]

CCCCC#C[C@@H]1C=C[C@H](Oc2ccc(C(=O)OC)cc2)[C@@H](COC(=O)OCC)O1
inactive: Potency [1] | Potency [2] | Potency [3] | Potency [9] | Potency [4]

CC(C)=CCCC(C)=CCON=C1C[C@@H](O)[C@@H](O)[C@@H]2[C@H]3C(=O)N(Cc4ccc5c(c4)OCO5)C(=O)[C@@H]3CC[C@@H]12
inactive: Potency [1] | Potency [2] | Potency [4]

CCOC(=O)[C@@]1([C@@H](NC(=O)OC)c2ccco2)CCCC1=O
inactive: Potency [1] | Potency [2] | Potency [3] | Potency [4]

COc1ccc(O[C@H]2C=C[C@@H](c3ccccc3)O[C@H]2COC(=O)NCc2cccc3ccccc23)cc1
inactive: Potency [1] | Potency [2] | Potency [4]

CC(C)=CCCC(C)=CCON=C1C[C@@H](O)[C@@H](O)[C@@H]2[C@H]3C(=O)N(Cc4ccc5c(c4)OCO5)C(=O)[C@@H]3CC[C@H]12
inactive: Potency [1] | Potency [2] | Potency [4]

COC(=O)C1=C(C(=O)OC)[C@@H]2Nc3ccccc3[C@@]23C[C@@H](C(=O)OC)N(C(=O)Nc2ccccc2F)C3=N1
inactive: Potency [1] | Potency [2] | Potency [4]

CCN1C(=O)[C@@H]2[C@H]3[C@H](O)[C@H](O)CC(=NOCC[C@@H]4C=C[C@H](OC(C)=O)[C@@H](COC(C)=O)O4)[C@@H]3CC[C@H]2C1=O
inactive: Potency [1] | Potency [2] | Potency [3] | Potency [9] | Potency [4]

CC(=CC[Si](C)(C)C)CCC=O
inactive: Potency [1] | Potency [2] | Potency [4]

CCN1C(=NCc2ccc(OC)cc2)N[C@@H](CCc2ccccc2)[C@H](C(=O)NCc2ccc(OC)cc2)[C@H]1C
inactive: Potency [1] | Potency [2] | Potency [4]

CCCCCCCC1=CC2=CC(=O)C(C)(OC(C)=O)C(=O)C2=CN1CCc1ccccc1 (stereo not drawn)
active: Potency [7] 3.16 µM
inactive: activity change, positive = activation [10] -45.9% [at 11.4 µM] | activity, negative = inhibition [8] 78.5% [at 11.4 µM] | Potency [1] | Potency [2] | Potency [3] | Potency [4]

C#CCNC(=O)[C@H]1C=C(OC)C(=O)C[C@H](c2ccccc2)[C@H]1C
inactive: Potency [1] | Potency [3] | Potency [9] | Potency [4]

O=C1CCC=C1C(O)c1ccccc1 (stereo not drawn)
inactive: Potency [1] | Potency [2] | Potency [3] | Potency [9] | Potency [4]

C[C@H]1COc2c(N3CCN(C)CC3)c(F)cc3c(=O)c(C(=O)NCc4ccco4)cn1c23
inactive: Potency [1] | Potency [3] | Potency [9]

C[C@@H]1CC[C@H]2C(=O)N(Cc3cccc([N+](=O)[O-])c3)C[C@H](O)CN2[C@@H]1c1cccc(Br)c1
inactive: Potency [1] | Potency [2] | Potency [4]

COC(=O)C1=NOC2(C=C(Br)C(OC)=C(Br)C2=O)C1 (stereo not drawn)
inactive: activity change, negative = inhibition [5] -4.18% [at 11.4 µM] | activity change, negative = inhibition [6] -15.6% [at 11.4 µM] | activity change, negative = inhibition [7] -8.27% [at 11.4 µM] | activity, negative = inhibition [8] -27.3% [at 11.4 µM] | Potency [1] | Potency [2] | Potency [3] | Potency [9] | Potency [4]

C=C(CCN1C=C(C(=O)OCC)C(c2ccccc2)NC1=O)c1ccccc1 (stereo not drawn)
inactive: Potency [1] | Potency [2] | Potency [3] | Potency [9] | Potency [4]

COCC=CC1=CC2=CC(=O)C(C)(OC(=O)c3cnc4ccccc4n3)C(=O)C2=CN1C1CC1 (stereo not drawn)
inactive: Potency [1] | Potency [3] | Potency [9] | Potency [4]

COC(=O)N[C@H](CC(C)=O)c1cccc(F)c1
inactive: Potency [1] | Potency [3] | Potency [9] | Potency [4]

CNc1ccccc1C(=O)OCC(C)=O
inactive: activity change, negative = inhibition [5] 24.8% [at 11.4 µM] | activity change, negative = inhibition [6] -11.5% [at 11.4 µM] | activity change, negative = inhibition [7] 9.06% [at 11.4 µM] | activity, negative = inhibition [8] -17.8% [at 11.4 µM]
